PubChem BioAssay (NCATS)
Records with an inconclusive call do not appear. A number with no mark means an inactive call. The source made the active and inactive calls. The call rests on the fitted dose curve; in most records, active means well fitted inhibition curve with a large enough effect; inconclusive means small, poorly fitted or top-dose-only effect; inactive means flat fitted curve, though single readings scatter.

test system: MKL-2; assay: qHTS assay to identify novel small-molecules to repurpose for Merkel cell carcinoma treatment (AID 1296009); settings: MCC and control cell lines, CellTiter-Glo viability, 72 h; series mostly up to 46 µM; activity change, negative = cytotoxicity: at the top concentration; further: nearly all actives have a fitted effect of over 60% in size
In short: (§1)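 After compound transfer in DMSO, plates were kept 72 hr at 37 degree celsius. Luminescent ATP signal from CellTiter-Glo served as viability measure, normalized against DMSO and no-cell controls.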
On the % scale 0 is the no-effect control and ±100 the full control effect; potency means the concentration at half of the fitted maximal effect.

Structure (SMILES)	Potency	activity change, negative = cytotoxicity
Cc1ccc([N+](=O)[O-])[c]2c1[O][Hg]2	42.2 nM (active)	–
O=C(N[C@@H]1N=C(c2ccccc2F)c2cccc3c2N(CC3)C1=O)c1cc2ccccc2[nH]1	–	-2.47%
CC1Sc2c(C(=O)O)c(=O)c3cc(F)c(N4CCNCC4)cc3n21 (stereo unspecified)	–	-20.3%
OC(O)C(Cl)(Cl)Cl	–	8.74%
CCCOC(=O)Cc1ccc(OCC(=O)N(CC)CC)c(OC)c1	–	1.48%
COP(=O)(OC)C(O)C(Cl)(Cl)Cl (stereo unspecified)	–	3.7%
COCC(=O)N(c1c(C)cccc1C)C(C)C(=O)OC (stereo unspecified)	–	27.7%
C[C@@H]1CN(C2CCC(C#N)(c3ccc(F)cc3)CC2)CC[C@]1(C(=O)O)c1ccccc1 (stereo partly specified)	–	18.5%
O=C(O)c1nn(Cc2ccc(Cl)cc2Cl)c2ccccc12	inactive	–
Cc1ccc(N=CN(C)C=Nc2ccc(C)cc2C)c(C)c1	–	26.6%
COC(=O)C1=CCCN(C)C1	inactive	–
O=C(CCCN1CCC(n2c(=O)[nH]c3ccccc32)CC1)c1ccc(F)cc1	–	-0.0047%
O=C1CN2CCOC2(c2ccccc2Cl)c2cc(Cl)ccc2N1 (stereo unspecified)	–	16.8%
C[C@H]1CNCCc2ccc(Cl)cc21	–	9.13%
COc1cc(N)c(Cl)cc1C(=O)NC1CN2CCC1CC2 (stereo unspecified)	–	21.8%
O=C(O)Cc1ccccc1	–	-13.8%
C1CN2CCC1CC2	–	8.81%
CN1C(=O)CN=C(c2ccccc2)c2cc([N+](=O)[O-])ccc21	–	10.1%
O=C(CBr)Nc1ccc(Cl)cc1C(=O)c1ccccc1F	–	-8.18%
CCOC(=O)NC(O)C(Cl)(Cl)Cl (stereo unspecified)	–	15.3%

Structure (SMILES)	Potency	activity change, negative = cytotoxicity
CC(C)C(Br)C(=O)NC(N)=O (stereo unspecified)	–	11%
COP(=O)(OC)OC=C(Cl)Cl	–	16%
COc1cc(C[C@@H](C)N)c(OC)cc1Br	–	-11.1% [at 92.7 µM]
ClCCCN1CCN(c2cccc(Cl)c2)CC1	–	-1.75%
CC(CC(C(N)=O)(c1ccccc1)c1ccccc1)N(C)C (stereo unspecified)	–	8.85%
Cc1nc2ccccc2c(=O)n1-c1ccccc1Cl	–	-10.4% [at 92.7 µM]
CCS(=O)(=O)C(C)(C)S(=O)(=O)CC	–	5.18%
O=c1[nH]c2cc(Cl)ccc2n1C1CCNCC1	–	21.3%
C[N+]1(CCC(C(N)=O)(c2ccccc2)c2ccccc2)CCCCC1	–	21.6%
COP(=S)(OC)Oc1ccc(Sc2ccc(OP(=S)(OC)OC)cc2)cc1	–	3.92%
NC(=O)OCCCc1ccccc1	–	8.2%
CCOP(=S)(OCC)O/N=C(\C#N)c1ccccc1	–	4.37%
CCN1CCCC1CNC(=O)C(O)(c1ccccc1)c1ccccc1 (stereo unspecified)	–	4.67%
CCC1(CC)C(=O)NC(=O)NC1=O	–	10.6%
CC(C)(O)C(Cl)(Cl)Cl	–	12%
c1ccc2nc(N3CCNCC3)ccc2c1	–	2.08%
CCOC(=O)C(c1c(O)c2ccccc2oc1=O)c1c(O)c2ccccc2oc1=O	–	11.9%
CC(C)(C)OC(=O)c1ncn2c1[C@@H]1CCCN1C(=O)c1c(Br)cccc1-2	–	2.19%
CC(C(O)c1ccccc1)N(C)C/C=C/c1ccccc1 (stereo unspecified)	–	-7.41%

test system: NIH3T3; assay: as above; settings: MCC and control cell lines, CellTiter-Glo viability, 72 h; at 44.8 µM (top of the series) unless noted
In short: as §1

Structure (SMILES)	outcome
CC1Sc2c(C(=O)O)c(=O)c3cc(F)c(N4CCNCC4)cc3n21 (stereo unspecified)	inactive
OC(O)C(Cl)(Cl)Cl	inactive
COP(=O)(OC)C(O)C(Cl)(Cl)Cl (stereo unspecified)	inactive
COCC(=O)N(c1c(C)cccc1C)C(C)C(=O)OC (stereo unspecified)	inactive
C[C@@H]1CN(C2CCC(C#N)(c3ccc(F)cc3)CC2)CC[C@]1(C(=O)O)c1ccccc1 (stereo partly specified)	inactive
O=C(O)c1nn(Cc2ccc(Cl)cc2Cl)c2ccccc12	inactive
Cc1ccc(N=CN(C)C=Nc2ccc(C)cc2C)c(C)c1	inactive
COC(=O)C1=CCCN(C)C1	inactive
O=C1CN2CCOC2(c2ccccc2Cl)c2cc(Cl)ccc2N1 (stereo unspecified)	inactive
C[C@H]1CNCCc2ccc(Cl)cc21	inactive
COc1cc(N)c(Cl)cc1C(=O)NC1CN2CCC1CC2 (stereo unspecified)	inactive
O=C(O)Cc1ccccc1	inactive
C1CN2CCC1CC2	inactive
CN1C(=O)CN=C(c2ccccc2)c2cc([N+](=O)[O-])ccc21	inactive
O=C(CBr)Nc1ccc(Cl)cc1C(=O)c1ccccc1F	inactive
COP(=O)(OC)OC=C(Cl)Cl	inactive
ClCCCN1CCN(c2cccc(Cl)c2)CC1	inactive
CC(CC(C(N)=O)(c1ccccc1)c1ccccc1)N(C)C (stereo unspecified)	inactive
O=c1[nH]c2cc(Cl)ccc2n1C1CCNCC1	inactive
C[N+]1(CCC(C(N)=O)(c2ccccc2)c2ccccc2)CCCCC1	inactive
COP(=S)(OC)Oc1ccc(Sc2ccc(OP(=S)(OC)OC)cc2)cc1	inactive
NC(=O)OCCCc1ccccc1	inactive
CCOP(=S)(OCC)O/N=C(\C#N)c1ccccc1	inactive
CCN1CCCC1CNC(=O)C(O)(c1ccccc1)c1ccccc1 (stereo unspecified)	inactive
CCC1(CC)C(=O)NC(=O)NC1=O	inactive
CC(C)(O)C(Cl)(Cl)Cl	inactive
CCOC(=O)C(c1c(O)c2ccccc2oc1=O)c1c(O)c2ccccc2oc1=O	inactive
CC(C)(C)OC(=O)c1ncn2c1[C@@H]1CCCN1C(=O)c1c(Br)cccc1-2	inactive

test system: UISO; assay: as above; settings: MCC and control cell lines, CellTiter-Glo viability, 72 h; series mostly up to 46 µM; activity change, negative = cytotoxicity: at the top concentration
In short: as §1

Structure (SMILES)	Potency	activity change, negative = cytotoxicity
Cc1ccc([N+](=O)[O-])[c]2c1[O][Hg]2	335 nM (active)	–
O=C(N[C@@H]1N=C(c2ccccc2F)c2cccc3c2N(CC3)C1=O)c1cc2ccccc2[nH]1	2990 nM (active)	–
CC1Sc2c(C(=O)O)c(=O)c3cc(F)c(N4CCNCC4)cc3n21 (stereo unspecified)	–	-11.2%
OC(O)C(Cl)(Cl)Cl	–	10.2%
CCCOC(=O)Cc1ccc(OCC(=O)N(CC)CC)c(OC)c1	–	7.29%
COP(=O)(OC)C(O)C(Cl)(Cl)Cl (stereo unspecified)	–	20.6%
COCC(=O)N(c1c(C)cccc1C)C(C)C(=O)OC (stereo unspecified)	–	12.7%
C[C@@H]1CN(C2CCC(C#N)(c3ccc(F)cc3)CC2)CC[C@]1(C(=O)O)c1ccccc1 (stereo partly specified)	–	12.6%
O=C(O)c1nn(Cc2ccc(Cl)cc2Cl)c2ccccc12	inactive	–
Cc1ccc(N=CN(C)C=Nc2ccc(C)cc2C)c(C)c1	–	24.8%
COC(=O)C1=CCCN(C)C1	inactive	–
O=C(CCCN1CCC(n2c(=O)[nH]c3ccccc32)CC1)c1ccc(F)cc1	–	-1.02%
O=C1CN2CCOC2(c2ccccc2Cl)c2cc(Cl)ccc2N1 (stereo unspecified)	–	-15.2%
C[C@H]1CNCCc2ccc(Cl)cc21	–	15%
COc1cc(N)c(Cl)cc1C(=O)NC1CN2CCC1CC2 (stereo unspecified)	–	16.6%
O=C(O)Cc1ccccc1	–	-6.41%
C1CN2CCC1CC2	–	20.3%
CN1C(=O)CN=C(c2ccccc2)c2cc([N+](=O)[O-])ccc21	–	17.6%
O=C(CBr)Nc1ccc(Cl)cc1C(=O)c1ccccc1F	–	-26.1%
CCOC(=O)NC(O)C(Cl)(Cl)Cl (stereo unspecified)	–	16.2%

Structure (SMILES)	Potency	activity change, negative = cytotoxicity
CC(C)C(Br)C(=O)NC(N)=O (stereo unspecified)	–	-6.82%
COP(=O)(OC)OC=C(Cl)Cl	–	27.6%
COc1cc(C[C@@H](C)N)c(OC)cc1Br	–	-16% [at 92.7 µM]
ClCCCN1CCN(c2cccc(Cl)c2)CC1	–	11.7%
CC(CC(C(N)=O)(c1ccccc1)c1ccccc1)N(C)C (stereo unspecified)	–	12.8%
Cc1nc2ccccc2c(=O)n1-c1ccccc1Cl	–	-27% [at 92.7 µM]
CCS(=O)(=O)C(C)(C)S(=O)(=O)CC	–	11.3%
O=c1[nH]c2cc(Cl)ccc2n1C1CCNCC1	–	-4.35%
C[N+]1(CCC(C(N)=O)(c2ccccc2)c2ccccc2)CCCCC1	–	-4.73%
COP(=S)(OC)Oc1ccc(Sc2ccc(OP(=S)(OC)OC)cc2)cc1	–	0.127%
NC(=O)OCCCc1ccccc1	–	6.85%
CCOP(=S)(OCC)O/N=C(\C#N)c1ccccc1	–	-12.6%
CCN1CCCC1CNC(=O)C(O)(c1ccccc1)c1ccccc1 (stereo unspecified)	–	6.39%
CCC1(CC)C(=O)NC(=O)NC1=O	–	-0.418%
CC(C)(O)C(Cl)(Cl)Cl	–	16.5%
c1ccc2nc(N3CCNCC3)ccc2c1	–	-13%
CCOC(=O)C(c1c(O)c2ccccc2oc1=O)c1c(O)c2ccccc2oc1=O	–	17.7%
CC(C)(C)OC(=O)c1ncn2c1[C@@H]1CCCN1C(=O)c1c(Br)cccc1-2	–	1.17%
CC(C(O)c1ccccc1)N(C)C/C=C/c1ccccc1 (stereo unspecified)	–	-1.84%
